High-throughput results from PubChem.
SMN2 splice enh: SMN2 splice variant enhancement; AID 1458; Potency, µM (series often up to 46.1 µM), usual class: activators; 210,000 tested, 2.8% active; HEK293 SMN2-luciferase splicing reporter, luminescence, 30-36 h; further: nearly all actives have a fitted effect of over 55% in size
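HEK293 cells carry an SMN2 minigene-luciferase reporter in which exon 7 inclusion puts luciferase in frame. Cells were seeded at 2000 cells/well, attached for 10-12 hours, then exposed to compounds for 30-36 hours at 37C before ONE-Glo luminescence.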
NPC1 prom act: activates the NPC1 promoter; Huh7 NPC1 promoter luciferase reporter, 24 h; Potency, µM (series often up to 9.22 µM), hits mostly activators; 320,000 tested, 2.4% active; further: nearly all actives have a fitted effect of over 60% in size
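Luminescence read-out of NPC1 promoter-driven luciferase in stably transfected Huh7 cells; compounds delivered in DMSO and left 24 h at 37C, 5% CO2, qHTS titration format.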
Rab9 prom act: Rab9 promoter activation. Huh7 Rab9 promoter-luciferase reporter, luminescence, 24 h. Potency, µM (highest dose often 9.22 µM), most hits filed as activators. 320,000 tested, 2.8% active. AID 485297; further: nearly all actives have a fitted effect of over 60% in size
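Rab9 promoter-driven luciferase in stably transfected Huh7 cells; 1500 cells/well rested 2 h, exposed to compound in DMSO for 24 h at 37 °C, 5% CO2. Luminescence read 10 min after adding luciferase reagent at ambient temperature.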
FLuc counter: firefly luciferase modulation, counter-screen for miR-21 project; AID 588342; purified FLuc, Km substrates, luminescence inhibition; P08659; Potency, µM (highest dose often 57.5 µM), hits mostly inhibitors; 360,000 tested, 6.9% active; further: nearly all actives have a fitted effect of over 55% in size
Target sequence (P08659 whole entry, looked up): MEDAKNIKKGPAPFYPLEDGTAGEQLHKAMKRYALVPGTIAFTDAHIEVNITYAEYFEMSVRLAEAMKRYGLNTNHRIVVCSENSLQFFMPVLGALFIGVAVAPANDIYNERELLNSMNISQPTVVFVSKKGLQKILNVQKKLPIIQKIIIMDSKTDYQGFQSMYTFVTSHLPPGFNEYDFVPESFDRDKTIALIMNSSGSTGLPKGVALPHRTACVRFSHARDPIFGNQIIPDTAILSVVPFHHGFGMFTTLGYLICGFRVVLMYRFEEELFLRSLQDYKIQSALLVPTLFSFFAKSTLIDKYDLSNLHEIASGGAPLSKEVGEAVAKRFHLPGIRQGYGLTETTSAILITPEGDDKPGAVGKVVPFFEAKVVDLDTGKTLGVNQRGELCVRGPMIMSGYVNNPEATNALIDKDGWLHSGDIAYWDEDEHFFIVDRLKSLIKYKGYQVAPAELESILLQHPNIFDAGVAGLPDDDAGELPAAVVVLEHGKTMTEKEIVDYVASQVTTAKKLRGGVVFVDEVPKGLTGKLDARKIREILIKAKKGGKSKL
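Purified P. pyralis luciferase (10nM final) with 10uM D-luciferin and 10uM ATP (Km levels) in 50mM Tris acetate pH 7.5, 10mM Mg acetate, 0.01% Tween-20, 0.05% BSA; qHTS 6-point titration, ~60 µM downward; luminescence read.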
ELG1 genotox: genotoxicity induction in ELG1-luciferase HEK293T cells | HEK293T ELG1-luciferase reporter, luminescence, 16 h | Potency, µM (doses to about 46 µM), actives largely listed as activators | 330,000 tested, 1.3% active | AID 504466; further: nearly all actives have a fitted effect of over 60% in size
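Cells (2,000/well) expressing the ELG1-luciferase fusion are dosed by pin tool and kept 16 hr at 37 °C, 5% CO2. Signal comes from ONE-Glo luciferase reagent after 30 min at room temperature.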
Luc counter: Kinase-Glo luciferase inhibition (counter-screen). Kinase-Glo luciferase, ATP luminescence, 8 min. Potency, µM (titrated, usually from 38.3 µM), usual class: inhibitors. 200,000 tested, 0.28% active. AID 1379; further: nearly all actives have a fitted effect of over 60% in size
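Kinase-Glo luciferase light output from ATP and luciferin was measured with 10 uM ATP, within the enzyme's linear range. Buffer: 50 mM imidazole pH 7.2, 50 mM KCl, 7 mM MgCl2, 0.01% Tween 20, 0.05% BSA; luminescence read after 8 min at ambient temperature.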
Numbers stand for hits; - = inactive; ? = inconclusive; . = no result given; ! = not confirmed by another sample; [ ] = remark or other dose. The list is not random: actives were taken first. Their share in the collection is about 7.3%. The call rests on the fitted dose curve; in most records, active means well fitted curve in the direction sought with a large enough effect; inconclusive means small, poorly fitted or top-dose-only effect, or another doubt; inactive means no such curve, though single readings can be large; an effect the other way counts as inactive or inconclusive.

SMILES	SMN2 splice enh	NPC1 prom act	Rab9 prom act	FLuc counter	ELG1 genotox	Luc counter
CCCOc1ccc2[nH]c(C(=O)N/N=C/c3cc(OC)c(OC)c(OC)c3)cc2c1	.	-	-	13µM	-	.
O=c1c(-c2ccc(Cl)cc2)c[nH]n1-c1ccccc1	.	?	-[1.84 µM]	9.5µM	-	.
COc1ccc(C)cc1NC(=O)C1CCN(S(=O)(=O)c2ccc3[nH]c4c(c3c2)CCCCC4)CC1	.	.	.	-	.	.
Cc1ccc(NC(=O)CSCc2cc(=O)c3ccccc3[nH]2)c(C)c1	.	.	.	-	.	.
Cc1ccc(-c2nn3c(C)nnc3c3ccccc23)cc1S(=O)(=O)NC(C)c1ccccc1 (stereo unspecified)	-	-	-	-	-	-
Cc1ccc(CCNC(=O)Cn2c(-c3cccs3)cc3ccccc32)cc1	.	.	.	-	.	.
CCOc1ccc2[nH]c(C(=O)N/N=C/c3ccccc3OC)cc2c1	.	-	-	15µM	-	.
CC1=C(C(=O)Nc2cccnc2)C(c2ccc(F)cc2)n2nc(-c3cccc(C)c3)nc2N1 (stereo unspecified)	-	.	.	-	.	.
CCS(=O)(=O)N1Cc2ccccc2CC1C(=O)Nc1ccc(C)cc1 (stereo unspecified)	-	-	-	?	?	-
Cn1ncc(C#N)c1NC(=O)c1cc(-c2ccccc2Cl)on1	-	-	-	27µM	-	-
CCn1cc(/C=N\NC(=O)c2csc3ccccc23)c(C)n1	-	-	-	?	-	-
CCOC(=O)c1sc(NC(=O)Nc2ccccc2Cl)cc1C	0.71µM	0.71µM	0.63µM	0.43µM	?	?
CNC(=S)N/N=C/c1ccc(-c2cccc(C(=O)O)c2)o1	.	2.2µM	2.8µM	6.7µM	?	.
O=C(N/N=C/c1c(Cl)cccc1Cl)c1n[nH]c2c1CCCC2	17.8µM	2.82µM	2.82µM	6.75µM	?	8.91µM
CCc1ccc(NS(=O)(=O)c2[nH]ncc2C(=O)OC)cc1	-	.	.	-	.	.
Brc1ccc(-c2nnc(-c3ccc4c(c3)OCO4)o2)o1	11µM	2µM	1µM	1.7µM	?	-
Cc1cccc(NC(=O)c2ccc(CN3CCN(Cc4ccccc4)CC3)cc2)c1	.	-	-	?	-	-
COc1ccc2cc(CNc3ccc(C)cc3)c(=O)n(CC(=O)Nc3cccc(C(F)(F)F)c3)c2c1	.	.	.	-	.	.
CCOC(=O)c1sc2nc(-c3ccccc3)ccc2c1N	0.79µM	0.35µM	0.28µM	0.19µM	0.52µM	-
CCOC(=O)c1cc(S(=O)(=O)N2CCN(c3ccccc3OC)CC2)[nH]n1	.	.	.	-	.	.
CCOC(=O)C1CCCN(CCC(=O)Nc2cccc(C)c2)C1 (stereo unspecified)	-	3.5µM	3.2µM	15µM!	?	-
CCCCC(=O)/C=C/n1c(=S)oc2ccccc21	-[1.84 µM]	-	-	2.4µM	-	-
O=C(Nc1cccc(-c2ccc(N3CCOCC3)nn2)c1)c1ccccc1	.	2.8µM	?	2.7µM	?	.
CC(C)c1ccc(/C=C2\CC/C(=C\C=N\N(C)C)C2=O)cc1	13µM	?	?	2.4µM	3.3µM	-
COc1ccc(CCNC(=O)c2ccc(Cn3c(=O)c4cccn4c4cccnc43)cc2)cc1OC	.	.	.	-	.	.
SMILES	SMN2 splice enh	NPC1 prom act	Rab9 prom act	FLuc counter	ELG1 genotox	Luc counter
N/C(=N\OC(=O)c1ccoc1)c1ccc(Br)cc1	.	2.5µM	3.2µM	6.7µM	3.7µM	.
c1nnc(-c2ccc3c(c2)OCO3)o1	-	-	-	-	-	-
COc1ccc(OCc2cc(C(=O)NC(C)Cc3cnccn3)no2)c(Cl)c1 (stereo unspecified)	.	?	?	19µM	?	.
c1ccc(CN2CCOCC2)cc1	-	-	-	-	-	-
CCOC(=O)CNC(=O)c1ccc(C)cc1	-	-	-	13.5µM	-	-
O=C(/C=C/c1ccccc1Cl)NCc1ccccc1	-	-	-	?	-	-
O=C(O)C1CCCCC1C(=O)Nc1ccc(-c2ccccc2)cc1 (stereo unspecified)	-	-	?	17µM	?	-
CC(=O)Nc1cccc(NC(=O)C(=O)c2cn(CC(=O)N3CCCCC3)c3ccccc23)c1	-	-	?	8.49µM	-	-
CCn1c(=O)c2cc(C(=O)NCCCN3CCN(c4ccc(F)cc4)CC3)sc2c2ccccc21	-	.	.	-	.	.
Cc1cc(C)cc(-n2c(C)cc(/C=N/NC(=O)CN(c3c(C)cccc3C)S(C)(=O)=O)c2C)c1	-	-	-	-	-	-
O=C(N/N=C\C=C\c1ccc2c(c1)OCO2)c1cccnc1	-	-	-	16.9µM	-	-
CCc1ccc(C(=O)/C=C/c2ccc([N+](=O)[O-])o2)cc1	-	-	-	11µM	?	-
CCCCCn1c(=O)[nH]c2cc(C(=O)N3CCN(c4cccc(C)c4)C(C)C3)ccc2c1=O (stereo unspecified)	-	.	.	-	.	.
O=C1OCCC1Sc1nnc(-c2ccc(Br)cc2)o1 (stereo unspecified)	-	-	-	6µM	-	-
COc1ccc(C(=O)Nc2nc3cc4c(cc3s2)OCCO4)c(OC)c1	.	-	-	0.953µM	?	.
CCOc1cc(C(=O)NC2=NCCS2)cc(OCC)c1OCC	-	-	-	?	-	-
O=c1c2ccccc2nnn1COc1cccc2ccccc12	-	?	3.98µM	16.9µM	-	-
O=C(NNC(=O)c1ccc(F)cc1F)c1ccc2c(c1)OCO2	?	-	3.16µM	?	?	-
O=C(CCCc1ccccc1)NC1CC(=O)N(c2ccc(F)cc2)C1 (stereo unspecified)	.	.	.	-	.	.
CC(C)c1ccc(NC(=O)CSc2nc(=O)n(Cc3cccnc3)c3c2CCC3)cc1	.	.	.	-	.	.
O=C(Nc1ccccc1C(=O)Nc1ccncc1)c1cccc([N+](=O)[O-])c1	.	2.8µM	2.2µM	0.095µM	?	.
CCCCN(c1ccccc1)c1ncnc2c1cnn2-c1ccc(Cl)cc1	.	.	.	13µM	.	.
CCN(C(=O)C1CCCN(c2ncnc3c2nc2n3CCCCC2)C1)c1cccc(C)c1 (stereo unspecified)	.	.	.	-	.	.
Cc1noc(C)c1COc1ccc(C(=O)Nc2ncccc2O)cc1	.	-	-	-	?	.
C=CCn1c(SCC(=O)NC2CCS(=O)(=O)C2)nnc1-c1ccc(Cl)cc1 (stereo unspecified)	.	-	-	-	-	.
Cc1cccc(-n2ncc3c(Nc4ccc(C)c(Cl)c4)ncnc32)c1	.	.	.	-	.	.
Cc1ccc(CCNC(=O)c2c(C)oc3ncnc(N4CCOCC4)c23)cc1	.	.	.	-	.	.
CCOc1ccc(/C=C/C(=O)Nc2cccc(C(C)=O)c2)cc1	?	?	?	1.2µM	-	-
